Assay results: PubChem BioAssay
Values without a mark were called inactive. How the calls were made is not given here.

Target: Pantothenate synthetase (Mycobacterium tuberculosis (strain ATCC 25618 / H37Rv)) (UniProt P9WIL5)
Assay: Coupled enzyme confirmation of inhibitors against recombinant Mtb PanC (AID 375);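 further: 0% = full reaction with vehicle and 100% = no enzyme background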
Settings: coupled enzyme assay; at 10 µM, stronger effect = higher value

Pantothenate synthetase (Mycobacterium tuberculosis (strain ATCC 25618 / H37Rv)), sequence (P9WIL5 whole entry, looked up): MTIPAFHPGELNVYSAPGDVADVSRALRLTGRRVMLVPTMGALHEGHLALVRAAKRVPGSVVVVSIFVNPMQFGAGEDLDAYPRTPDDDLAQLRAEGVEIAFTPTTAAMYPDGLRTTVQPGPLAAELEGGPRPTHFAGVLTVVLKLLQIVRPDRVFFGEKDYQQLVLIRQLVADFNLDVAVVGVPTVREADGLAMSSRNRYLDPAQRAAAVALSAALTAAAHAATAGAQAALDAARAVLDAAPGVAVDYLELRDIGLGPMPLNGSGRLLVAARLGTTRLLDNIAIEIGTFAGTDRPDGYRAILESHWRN

SMILES | inhibition
CC(C)(C)N(Cc1cc2ccccc2[nH]c1=O)C(=O)C1CCCCC1 | 3%
O=c1c2cc3ccccc3n2cnn1Cc1ccccc1F | 0%
CC(=O)NC1(C(F)(F)F)NC(=O)N(CC(C)C)C1=O (stereo not drawn) | 0%
Cc1cc(=O)[nH]c(SCc2nc3ncccn3c2Br)n1 | 11%
COC(=O)Cc1c(C)c2ccc(OCC(=O)N3CCOCC3)cc2oc1=O | 0%
COc1ccc(S(=O)(=O)Nc2ccc(Cl)cn2)c(C)c1C | 1%
Cc1ccccc1C(OCCN(C)C)c1ccccc1 (stereo not drawn) | 0%
CCOc1ccc(-c2nnc(N)s2)cc1 | 0%
Cc1cc(C(=O)NCc2cccnc2)n(-c2ccccc2)n1 | 0%
COc1ccc(-n2c(Cc3cccn3C)nnc2SCC(=O)Nc2ccccc2)cc1 | 0%
Cc1cccc(-n2ccnc2SCC(=O)Nc2cc(C)on2)c1 | 1%
Oc1ccc(-c2n[nH]c(=S)n2Cc2ccccc2)cc1 | 0%
COc1ccc(/C=N/n2c(=O)[nH]c3c([nH]c4ccc(C)cc43)c2=O)cc1CN1CCOCC1 | 2%
Cn1c(-c2ccccc2)c(CCO)c2ccccc21 | 9%
CC(Sc1nnc(-c2cc3ccccc3o2)n1-c1ccccc1)C(=O)O (stereo not drawn) | 12%
Cc1nc2c(-c3ccccc3)c(C)nn2c(C)c1CCC(=O)NCc1ccco1 | 2%
CC(C)C(=O)Nc1ccc2c(c1)nc1n2CCSC1 | 0%
Cc1cc(C)cc(N2C(=O)CC(N3CCOCC3)C2=O)c1 (stereo not drawn) | 0%
